Results from PubChem BioAssay.
“And” between values parts separate entries of the source, which are not always exact repeats. Equal values may be shown once. A number with no mark means an inactive call. For some assays here: Measured potencies and affinities stand elsewhere. The source made the active and inactive calls. Unless noted, the rule behind the calls is not given here.

How the values were obtained:
[1] = antimalarial activity against Dd2 strain (AID 2302;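 active = growth inhibition above 50% at the single 2 µM test dose, taken to imply half-maximal potency below 2 µM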;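 note: 0% = DMSO untreated growth and 100% = chloroquine plus artemisinin killed control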); details: P. falciparum Dd2 in RBCs, LDH growth readout, 72 h; at 2 µM; active compounds read high
[2] = human hepatoma cell viability loss – ATP luminescence, cytotoxicity control for P. falciparum antimalarial project, primary screen (AID 2303;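 active = inhibition above 50%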;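 note: 0% = DMSO wells and 100% = digitonin-killed cells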); details: HepG2 viability, 24-48 h, at 10 µM, active compounds read high
[3] = molecular target: L-lactate dehydrogenase (Plasmodium falciparum (isolate CDC / Honduras)) (UniProt Q27743); experiment: PfLDH activity inhibition – cell lysate, 3D7 strain, counter-screen for P. falciparum growth inhibition project (AID 2304);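 note: 0% = vehicle and 100% = reference inhibitor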; details: P. falciparum 3D7 crude extract, LDH APAD/NBT absorbance; at 2 µM; active compounds read high
Chain of L-lactate dehydrogenase (Plasmodium falciparum (isolate CDC / Honduras)) (Q27743 whole entry, looked up): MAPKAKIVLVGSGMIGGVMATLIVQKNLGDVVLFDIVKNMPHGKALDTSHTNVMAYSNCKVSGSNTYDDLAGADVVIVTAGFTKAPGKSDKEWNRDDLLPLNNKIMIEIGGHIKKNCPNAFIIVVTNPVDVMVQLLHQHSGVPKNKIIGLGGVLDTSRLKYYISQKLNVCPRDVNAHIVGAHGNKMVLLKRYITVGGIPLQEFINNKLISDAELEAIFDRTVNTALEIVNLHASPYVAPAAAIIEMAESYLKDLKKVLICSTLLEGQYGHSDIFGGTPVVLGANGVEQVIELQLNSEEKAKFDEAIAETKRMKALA

[4] = inhibition of 3D7 malaria parasite growth – strain 3D7 (AID 2306);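 note: 0% = DMSO wells and 100% = chloroquine plus artemisinin control wells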; details: P. falciparum 3D7 erythrocytic growth, LDH absorbance, 72 h; at 2 µM; active compounds read high
[5] = molecular target: Calcium-dependent protein kinase 1 (Plasmodium falciparum (isolate 3D7)) (UniProt P62344); experiment: PfCDPK1 kinase inhibitors, biochemical, TCAMS library (AID 1159585; cut-off not given, nearly all actives have IC50 up to about 0.98 µM;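 note: inhibitors leave more ATP so luminescence rises with inhibition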); details: recombinant PfCDPK1, Kinase-Glo ATP depletion luminescence
Chain of Calcium-dependent protein kinase 1 (Plasmodium falciparum (isolate 3D7)) (P62344 whole entry, looked up): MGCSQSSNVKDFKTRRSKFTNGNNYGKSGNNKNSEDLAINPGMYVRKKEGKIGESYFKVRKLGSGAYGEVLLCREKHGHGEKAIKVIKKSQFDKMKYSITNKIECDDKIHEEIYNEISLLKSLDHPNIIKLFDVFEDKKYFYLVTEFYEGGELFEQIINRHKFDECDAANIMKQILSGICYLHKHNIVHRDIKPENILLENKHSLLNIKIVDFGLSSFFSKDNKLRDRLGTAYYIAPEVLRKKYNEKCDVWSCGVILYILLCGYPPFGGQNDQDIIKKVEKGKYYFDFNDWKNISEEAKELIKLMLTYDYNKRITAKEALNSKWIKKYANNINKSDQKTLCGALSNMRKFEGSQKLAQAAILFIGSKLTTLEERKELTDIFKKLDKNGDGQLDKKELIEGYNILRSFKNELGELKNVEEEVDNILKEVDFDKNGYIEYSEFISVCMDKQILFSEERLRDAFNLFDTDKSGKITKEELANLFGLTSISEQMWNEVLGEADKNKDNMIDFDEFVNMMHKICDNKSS

[6] = molecular target: Plasmodium falciparum protein kinase 6 (PK6, PF3D7_1337100) (UniProt Q8IDW1); experiment: PfPK6 kinase inhibitors, biochemical, TCAMS library (AID 1159586); details: recombinant PfPK6, Kinase-Glo ATP depletion luminescence
Chain of Plasmodium falciparum protein kinase 6 (PK6, PF3D7_1337100) (Q8IDW1 1-305): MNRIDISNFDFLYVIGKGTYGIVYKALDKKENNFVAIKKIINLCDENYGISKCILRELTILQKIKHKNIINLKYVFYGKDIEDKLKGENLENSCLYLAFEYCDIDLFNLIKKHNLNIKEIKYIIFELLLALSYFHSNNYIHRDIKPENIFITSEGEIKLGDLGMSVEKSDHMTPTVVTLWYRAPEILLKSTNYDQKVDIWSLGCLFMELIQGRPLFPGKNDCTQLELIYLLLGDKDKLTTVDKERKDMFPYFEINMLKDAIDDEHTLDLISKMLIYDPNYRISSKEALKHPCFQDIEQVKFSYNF

[7] = molecular target: Protein kinase 7 (PK7), Plasmodium falciparum 3D7 (PF3D7_0213400) (UniProt Q7YTF7); experiment: inhibition of Plasmodium PK7 catalytic activity – biochemical, TCAMS antimalarial set, Kinase-Glo luminescence (AID 1159587); details: recombinant PfPK7, Kinase-Glo ATP depletion luminescence
Chain of Protein kinase 7 (PK7), Plasmodium falciparum 3D7 (PF3D7_0213400) (Q7YTF7 1-343): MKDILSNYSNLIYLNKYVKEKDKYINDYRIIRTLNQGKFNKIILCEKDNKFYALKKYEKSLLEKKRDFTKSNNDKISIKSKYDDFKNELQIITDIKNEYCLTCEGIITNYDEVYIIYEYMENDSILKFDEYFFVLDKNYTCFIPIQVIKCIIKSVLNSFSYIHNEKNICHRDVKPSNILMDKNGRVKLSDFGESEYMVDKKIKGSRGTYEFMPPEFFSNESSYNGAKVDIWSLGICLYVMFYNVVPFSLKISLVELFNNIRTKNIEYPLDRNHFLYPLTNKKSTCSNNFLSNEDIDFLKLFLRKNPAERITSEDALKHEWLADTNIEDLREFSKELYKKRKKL

[8] = molecular target: Calcium-dependent protein kinase 4 (Plasmodium falciparum (isolate 3D7)) (UniProt Q8IBS5); experiment: PfCDPK4 kinase inhibitors, biochemical, TCAMS library (AID 1159588; cut-off not given, nearly all actives have IC50 up to about 0.91 µM); details: recombinant PfCDPK4, Kinase-Glo ATP depletion luminescence
Chain of Calcium-dependent protein kinase 4 (Plasmodium falciparum (isolate 3D7)) (Q8IBS5 whole entry, looked up): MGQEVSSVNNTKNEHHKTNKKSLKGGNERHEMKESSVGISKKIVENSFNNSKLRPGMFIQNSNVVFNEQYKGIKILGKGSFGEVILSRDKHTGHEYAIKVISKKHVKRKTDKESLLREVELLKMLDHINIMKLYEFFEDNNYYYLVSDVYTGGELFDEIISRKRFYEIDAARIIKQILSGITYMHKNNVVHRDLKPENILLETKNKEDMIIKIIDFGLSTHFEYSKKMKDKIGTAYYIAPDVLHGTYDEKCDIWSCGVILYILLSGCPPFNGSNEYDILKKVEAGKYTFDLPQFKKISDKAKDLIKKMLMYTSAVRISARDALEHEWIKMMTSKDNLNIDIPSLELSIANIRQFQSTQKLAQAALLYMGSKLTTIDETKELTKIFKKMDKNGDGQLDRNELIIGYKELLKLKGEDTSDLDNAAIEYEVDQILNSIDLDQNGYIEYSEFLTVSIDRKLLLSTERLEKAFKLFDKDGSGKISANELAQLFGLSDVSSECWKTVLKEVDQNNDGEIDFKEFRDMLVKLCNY

| SMILES | growth inhibition [1] | inhibition [2] | inhibition [3] | growth inhibition [4] | outcome [5] | outcome [6] | outcome [7] | outcome [8] |
| --- | --- | --- | --- | --- | --- | --- | --- | --- |
| NC1=NC(c2ccccc2)(c2ccccc2)C(=O)N1CC1CCC1 | 74% (active) | 17% | 3% | 96% (active) | inactive | inactive | inactive | inactive |
| O=S(=O)(NCCN1CCCC1)c1cccc(-c2ccccc2CNC2Cc3ccccc3C2)c1 | 76% (active) | 35% | -3% | 99% (active) | inactive | inactive | inactive | inactive |
| CCCCCCN1CCCN(Cc2ccc(C(=O)Nc3ccc(CC)cc3)cc2)CC1 | 50% (active) | 53% (active) | 2% | 97% (active) | inactive | inactive | inactive | inactive |
| O=C(Nc1cccc(CN2CCN(Cc3ccc(O)cc3)CC2)c1)c1ccc(Cl)c(Cl)c1 | 95% (active) | 30% | 2% | 102% (active) | inactive | inactive | inactive | inactive |
| CC(CCCCC(=O)Nc1ccc(C(F)(F)F)cc1)NCC(O)c1cccc(Cl)c1 (stereo not given) | 92% (active) | 51% (active) | -8% | 99% (active) | inactive | inactive | inactive | inactive |
| Cc1[nH]c2cccc(F)c2c(=O)c1Cc1ccc(Cl)cc1 (tested in a mixture with another compound) | 94% (active) and 92% (active) | 7% and 6% | 5% | 94% (active) and 93% (active) | inactive | inactive | inactive | inactive |
| O=C(Nc1ccc2c(c1)CCN2C1CCN(Cc2cccc3cc[nH]c23)C1)c1ccco1 (stereo not given) | 86% (active) | -1% | 2% | 88% (active) | inactive | inactive | inactive | inactive |
| CCCC(C)Nc1nc(C)cc(N[C@@H](CC(C)C)C(=O)NCCOc2ccccc2)n1 (stereo not given in full) | 28% | 15% | 1% | 93% (active) | inactive | inactive | inactive | inactive |
| O=C(Cc1cnc[nH]1)Nc1ccc(-c2cccc(-c3nc4ccc(F)cc4[nH]3)c2)cc1 | 70% (active) | 28% | 4% | 100% (active) | inactive | inactive | inactive | inactive |
| CC(C)CNCc1cccc(-c2cccc(CNCCCN3CCN(C)CC3)c2)c1 | 7% | 5% | 1% | 88% (active) | inactive | inactive | inactive | inactive |
| Cc1cc(NCC2CCN(CC3CCCCC3)C2)nc(Nc2ccc(Br)cc2)n1 (stereo not given) | 78% (active) | -2% | 0% | 101% (active) | inactive | inactive | inactive | inactive |
| CN1CCN(c2cccc(-c3nnc(-c4cccc(OCC(=O)NCc5ccc(C(F)(F)F)cc5)c4)o3)c2)CC1 | 86% (active) | 10% | -4% | 98% (active) | inactive | inactive | inactive | inactive |
| Cc1[nH]c(C)c(-c2ccc(Oc3ccc(OC(F)(F)F)cc3)cc2)c(=O)c1Br | 95% (active) and 97% (active) | -4% and -1% | 1% and 2% | 96% (active) | inactive | inactive | inactive | inactive |
| CCc1nc2c(N)nc(N)nc2nc1-c1ccc(OC)cc1 | -3% | 44% | 2% | 86% (active) | inactive | inactive | inactive | inactive |
| O=C(Nc1cc(Cl)ccc1O)c1ccc(Oc2ccc(C(=O)Nc3cc(Cl)ccc3O)cc2)cc1 | 91% (active) | 32% | -3% | 97% (active) | inactive | inactive | inactive | inactive |
| CS(=O)(=O)c1ccc(CCNCc2ccc(-c3ccc(CN(C(=O)c4cccc(C#N)c4)C4CCN(Cc5ccccc5)CC4)cc3)nc2)cc1 | 56% (active) | 20% | 1% | 96% (active) | inactive | inactive | inactive | inactive |
| CC(C)C1CCc2nc(N)nc(N)c2C1 (stereo not given) | -2% | 70% (active) | -5% | 95% (active) | inactive | inactive | inactive | inactive |
| CC(C)(C)NC(=O)COC(=O)c1c2c(nc3ccccc13)C(=Cc1ccc3c(c1)OCO3)CCC2 | 82% (active) | 7% | -4% | 90% (active) | inactive | inactive | inactive | inactive |
| CC1(C)N=C(N)N=C(N)N1c1ccc2ccccc2c1 | -1% | 48% | -2% | 95% (active) | inactive | inactive | inactive | inactive |
| COc1ccccc1N1CCN(Cc2cc(C(C)C)c(C)cc2O)CC1 | 98% (active) | 7% | 2% | 97% (active) | inactive | inactive | inactive | inactive |

| SMILES | growth inhibition [1] | inhibition [2] | inhibition [3] | growth inhibition [4] | outcome [5] | outcome [6] | outcome [7] | outcome [8] |
| --- | --- | --- | --- | --- | --- | --- | --- | --- |
| COc1ccc(Cl)cc1N1CCN(CCCNC(=O)c2ccc(-c3nc4cc5ccccc5cc4[nH]3)c(F)c2)CC1 | 62% (active) | 12% | -3% | 99% (active) | inactive | inactive | inactive | inactive |
| Oc1ccc(Cl)cc1CN1CCCC(COC(c2ccc(F)cc2)c2ccc(F)cc2)C1 (stereo not given) | 100% (active) | 20% | 3% | 98% (active) | inactive | inactive | inactive | inactive |
| Cc1cc(N(C)C)nc(Nc2ccc(NC(=O)c3ccccc3F)cc2)n1 | 26% | 0% | 4% | 89% (active) | inactive | inactive | inactive | inactive |
| Cc1cc(=O)c(-c2ccc(Oc3cccc(C(F)(F)F)c3)cc2)c(C)[nH]1 | 95% (active) and 97% (active) | 8% and 14% | -2% and -1% | 96% (active) and 97% (active) | inactive | inactive | inactive | inactive |
| COc1ccc(-c2ccc(S(=O)(=O)Nc3cc4c(cc3OC(C)C)CCN(C)CC4)cc2)cc1 | 2% | 16% | -4% | 98% (active) | inactive | inactive | inactive | inactive |
| CCCCN(Cc1cc(Cl)c(OC)c(OC)c1)c1ccc(C(O)(C(F)(F)F)C(F)(F)F)cc1 | 73% (active) | 3% | 6% | 98% (active) | inactive | inactive | inactive | inactive |
| CC(=O)Nc1ccc(OCCN(Cc2ccccc2C(F)(F)F)c2ccc(C#N)c(C(F)(F)F)c2)cc1 | 81% (active) | 8% | 0% | 101% (active) | inactive | inactive | inactive | inactive |
| CN(C)CCNC(=O)N1CCCN(c2ncnc3cc(-c4ccccc4)sc23)CC1 | 37% | 5% | 5% | 96% (active) | inactive | inactive | inactive | inactive |
| Cc1cc(N[C@@H](Cc2ccccc2)C(=O)NCCc2ccccc2)nc(NCCc2ccc(F)cc2)n1 | 89% (active) | 9% | 2% | 99% (active) | inactive | inactive | inactive | inactive |
| Cc1ccc(NCc2cccc(F)c2)cc1S(=O)(=O)N[C@@H]1CCN(C#N)C1 | 83% (active) | 13% | -2% | 89% (active) | inactive | inactive | inactive | inactive |
| c1ccc(Oc2ccc(Nc3ccnc4cc(-c5ccc(CN6CCOCC6)o5)ccc34)cc2)nc1 | 73% (active) | 5% | 0% | 92% (active) | inactive | inactive | inactive | inactive |
| c1ccc(CN2CCC(NCc3ccc(-c4ccc(CNC5CCCC5)cc4)cc3)CC2)cc1 | 98% (active) | 24% | -4% | 101% (active) | inactive | inactive | inactive | inactive |
| Oc1ccc(OCc2ccccn2)cc1 | 0% | 5% | 2% | 98% (active) | inactive | inactive | inactive | inactive |
| CN1CCC(NCc2ccc(-c3ccc(S(=O)(=O)NC4CCC4)s3)cc2)CC1 | 31% | 31% | 1% | 92% (active) | inactive | inactive | inactive | inactive |
| CN1CCC(C(=O)Nc2ccc(-c3cccc(-c4nc5ccc(C(F)(F)F)cc5[nH]4)c3)cc2)CC1 | 97% (active) | 28% | 0% | 100% (active) | inactive | inactive | inactive | inactive |
| O=C(NCC1CCN(Cc2ccc(F)cc2)C1)c1cc(-c2cccc(C(F)(F)F)c2)cs1 (stereo not given) | 18% | 38% | -2% | 93% (active) | inactive | inactive | inactive | inactive |
| CC1CN(Cc2cccc(-c3ccc(-c4nc5ccc(F)cc5[nH]4)cc3)c2)CC(C)O1 (stereo not given) | 88% (active) | 45% | -3% | 87% (active) | inactive | inactive | inactive | inactive |
| FC(F)(F)c1ccc2nccc(NN=Cc3ccc(Cl)cc3)c2c1 | 53% (active) | 5% | -2% | 102% (active) | inactive | inactive | inactive | inactive |
| COc1ccc(-c2cccc(NC(=O)c3ccc(F)cc3)c2)cc1CNC(C)C | 9% | 32% | 1% | 83% (active) | inactive | inactive | inactive | inactive |
| O=C1c2cc(I)ccc2SC1c1ccccc1 (stereo not given) | 98% (active) | -7% | -2% | 96% (active) | inactive | inactive | inactive | inactive |
